According to the supplement of paper PMC7411054:
Counter-ions that a name gives are not always drawn.

Assays:
Details in all cases: treatment time: 24 h
A549-ACTB-RAB5A [1] = assay: lowest phenotypically active concentration; higher = less potent
How it was run: (§1)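 After 24 h at 0.3, 1, 3 or 9 µM, with four wells per treatment, fifteen gene-edited A549, HepG2 and WPMY1 reporter lines carrying BFP, GFP and RFP/FusionRed were imaged live. Each well's live-cell features were expressed relative to solvent control wells. Deviation required ≥3 of 4 wells past the 95th percentile of control Euclidean distances, and reproducibility a median replicate Pearson correlation over the 95th percentile of non-replicates. Phenotypic activity rested on both.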

A549-GM130-SQSTM1 [2] = assay: as above
How it was run: as §1

HepG2-TP53BP1-CLTA [3] = assay: as above
How it was run: as §1

A549-ACTB-RAB5A [4] = assay: phenotypically active (imaging signature differs from DMSO and reproducible) at any of 0.3-9 uM (binary (1 = active, 0 = inactive)); higher = active
How it was run: as §1

A549-CANX-COX4 = assay: as above
How it was run: as §1

A549-GM130-SQSTM1 [5] = assay: as above
How it was run: as §1

A549-TP53BP1-CLTA = assay: as above
How it was run: as §1

A549-TUBA1B-RELA [6] = assay: as above
How it was run: as §1

HepG2-ACTB-RAB5A [7] = assay: as above
How it was run: as §1

HepG2-CANX-COX4 = assay: as above
How it was run: as §1

HepG2-GM130-SQSTM1 = assay: as above
How it was run: as §1

HepG2-TP53BP1-CLTA [8] = assay: as above
How it was run: as §1

HepG2-TUBA1B-RELA = assay: as above
How it was run: as §1

WPMY1-ACTB-RAB5A = assay: as above
How it was run: as §1

WPMY1-CANX-COX4 = assay: as above
How it was run: as §1

WPMY1-GM130-SQSTM1 = assay: as above
How it was run: as §1

WPMY1-TP53BP1-CLTA = assay: as above
How it was run: as §1

WPMY1-TUBA1B-RELA = assay: as above
How it was run: as §1

A549-TUBA1B-RELA [9] = assay: lowest phenotypically active concentration; higher = less potent
How it was run: as §1

HepG2-ACTB-RAB5A [10] = assay: as above
How it was run: as §1

Row | Compound | lowest phenotypically active concentration (A549-ACTB-RAB5A [1]) | lowest phenotypically active concentration (A549-GM130-SQSTM1 [2]) | lowest phenotypically active concentration (HepG2-TP53BP1-CLTA [3]) | phenotypically active (A549-ACTB-RAB5A [4]) | phenotypically active (A549-CANX-COX4) | phenotypically active (A549-GM130-SQSTM1 [5]) | phenotypically active (A549-TP53BP1-CLTA) | phenotypically active (A549-TUBA1B-RELA [6]) | phenotypically active (HepG2-ACTB-RAB5A [7]) | phenotypically active (HepG2-CANX-COX4) | phenotypically active (HepG2-GM130-SQSTM1) | phenotypically active (HepG2-TP53BP1-CLTA [8]) | phenotypically active (HepG2-TUBA1B-RELA) | phenotypically active (WPMY1-ACTB-RAB5A) | phenotypically active (WPMY1-CANX-COX4) | phenotypically active (WPMY1-GM130-SQSTM1) | phenotypically active (WPMY1-TP53BP1-CLTA) | phenotypically active (WPMY1-TUBA1B-RELA) | lowest phenotypically active concentration (A549-TUBA1B-RELA [9]) | lowest phenotypically active concentration (HepG2-ACTB-RAB5A [10])
1 | Nc1nccc(-c2ccc3noc(-c4ccc(Cl)cc4)c3c2)n1 [PIM-1 Inhibitor 2] | 3 µM | 3 µM | 9 µM | 1 (active) | 1 (active) | 1 (active) | 1 (active) | 0 (inactive) | 0 (inactive) | 0 (inactive) | 0 (inactive) | 1 (active) | 0 (inactive) | 1 (active) | 1 (active) | 1 (active) | 1 (active) | 1 (active) |  | 
2 | O=C(Nc1ccccc1)c1cc([N+](=O)[O-])ccc1Cl | 9 µM | 9 µM |  | 1 (active) | 1 (active) | 1 (active) | 0 (inactive) | 1 (active) | 1 (active) | 0 (inactive) | 0 (inactive) | 0 (inactive) | 0 (inactive) | 0 (inactive) | 1 (active) | 0 (inactive) | 0 (inactive) | 0 (inactive) | 3 µM | 9 µM
3 | Cc1cccc(C)c1OCC(=O)N[C@@H](Cc1ccccc1)[C@@H](O)C[C@H](Cc1ccccc1)NC(=O)[C@H](C(C)C)N1CCCNC1=O [lopinavir] | 9 µM |  |  | 1 (active) | 1 (active) | 0 (inactive) | 0 (inactive) | 0 (inactive) | 1 (active) | 0 (inactive) | 0 (inactive) | 0 (inactive) | 1 (active) | 0 (inactive) | 1 (active) | 0 (inactive) | 0 (inactive) | 0 (inactive) |  | 9 µM
4 | O=S(=O)(c1cccc2c(O)nccc12)N1CCCNCC1 [HA 1100 hydrochloride] | 3 µM |  | 1 µM | 1 (active) | 1 (active) | 0 (inactive) | 1 (active) | 1 (active) | 1 (active) | 1 (active) | 1 (active) | 1 (active) | 0 (inactive) | 1 (active) | 1 (active) | 1 (active) | 1 (active) | 1 (active) | 9 µM | 9 µM
5 | C[C@@H](Nc1ncnc2[nH]c(-c3ccc(O)cc3)cc12)c1ccccc1 [PKI 166 hydrochloride] | 3 µM | 3 µM | 9 µM | 1 (active) | 1 (active) | 1 (active) | 1 (active) | 1 (active) | 0 (inactive) | 1 (active) | 0 (inactive) | 1 (active) | 1 (active) | 1 (active) | 1 (active) | 1 (active) | 1 (active) | 1 (active) | 3 µM | 
6 | CC(C)n1c(/C=C/[C@@H](O)C[C@@H](O)CC(=O)O)c(-c2ccc(F)cc2)c2ccccc21 [fluvastatin] | 1 µM | 9 µM | 3 µM | 1 (active) | 1 (active) | 1 (active) | 1 (active) | 0 (inactive) | 1 (active) | 1 (active) | 1 (active) | 1 (active) | 1 (active) | 1 (active) | 1 (active) | 1 (active) | 1 (active) | 1 (active) |  | 1 µM
